The list is not random: actives were taken first. Their share in the collection is about 19%.
DT40 TDP1 no CPT – qHTS for Inhibitors of human tyrosyl-DNA phosphodiesterase 1 (TDP1): qHTS in cells in absence of CPT. Potency, µM (titrated, usually from 46.2 µM), without a hit: at the top dose activity change, negative = growth inhibition, usual class: inhibitors. DT40 Tdp1-/- hTDP1 cells, no CPT, ATP luminescence, 48 h. actives 15% (n = 420,000); further: potency means the concentration at half of the fitted maximal effect; nearly all actives have a fitted effect of over 55% in size
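Chicken DT40 Tdp1-/- cells stably complemented with human TDP1 were seeded at 400 cells/well with DMSO in place of 20 nM camptothecin. After compound pinning, cells grew at least 48 hr at 37 °C; viability read by CellTiter-Glo luminescence.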
HT1080NT lethal – kills 2HG-producing HT-1080-NT fibrosarcoma cells; HT-1080-NT fibrosarcoma viability, CellTiter-Glo ATP luminescence, 48 h; Potency, µM (highest dose often 46.1 µM), without a hit: at the highest dose activity, negative = less viability, usual class: cytotoxic; actives 1.6% (n = 360,000); AID 686970;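 further: NT is the 2HG producing partner of a matched IDH1 knockdown line; potency means the concentration at half of the fitted maximal effect; 0% = DMSO-treated cells and -100% = media-only wells without cells; nearly all actives have a fitted effect of over 55% in size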
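Compounds were tested in concentration-response format on HT-1080-NT cells for 48 hours at 37 degrees C. Cell viability came from CellTiter-Glo luminescence; curves were classified by r2, response magnitude and activity.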
TDP1 cell CPT – growth inhibition of DT40 Tdp1-/-;hTDP1 cells with camptothecin (screen for TDP1 inhibitors) | Potency, µM (titrated, usually from 46.2 µM), inactives show top-dose activity change, negative = growth inhibition, actives largely listed as inhibitors | actives 12% (n = 420,000) | AID 686979 | chicken DT40 Tdp1-/-;hTDP1 cells + 20 nM CPT, ATP luminescence, 48 h; further: potency means the concentration at half of the fitted maximal effect; nearly all actives have a fitted effect of over 55% in size
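Chicken DT40 Tdp1-/- cells stably complemented with human TDP1 were seeded at 400 cells/well in medium containing 20 nM camptothecin, exposed to pin-transferred compounds, and grown at 37 °C for at least 48 hr. Viability was read as ATP luminescence.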
HT1080 IDH1KD tx – kills HT-1080 cells with IDH1 knockdown; Potency, µM (titrated, usually from 46.1 µM), for inactives: at the top dose activity, negative = toxicity, usual class: cytotoxic; AID 686971; actives 2% (n = 360,000); HT-1080 IDH1 knockdown viability, ATP luminescence, 48 h;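 further: potency means the concentration at half of the fitted maximal effect; 0% = DMSO wells and -100% = cell-free medium wells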
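After a 2 h attachment period, IDH1KD HT-1080 cells took pin-transferred compound for 48 h at 37 °C; ATP-based luminescence after 10 min room-temperature reagent incubation reported viability.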
IL1B secr inh – blocks inflammasome-driven IL-1 beta release | THP-1 LPS/ATP IL-1B secretion, AlphaLISA, 16 h; stronger effect = lower value | activity change, % at 57.5 µM | actives 4.7% (n = 360,000) | AID 743279; in the data active means activity change below about -50%; inconclusive means mostly about -30% to -49%
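Secreted IL-1B measured by AlphaLISA bead assay after 16 h compound exposure of THP-1 cells; compounds (final up to 57.5 uM) added 1 h before LPS (250 ng/mL) and ATP (1.25 mM) stimulation; lower signal means less secretion.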
Numbers without * were called inactive; ? = inconclusive; / = no result shown. Unless noted, the call rests on the fitted dose curve; in most records, active means well fitted curve in the direction sought with a large enough effect; inconclusive means small, poorly fitted or top-dose-only effect, or another doubt; inactive means no such curve, though single readings can be large; an effect the other way counts as inactive or inconclusive. Unless noted, on the % scale 0 is the no-effect control and ±100 the full control effect.

SMILES | DT40 TDP1 no CPT | HT1080NT lethal | TDP1 cell CPT | HT1080 IDH1KD tx | IL1B secr inh
COCC(C)n1c(SCc2ccc(OC)c(F)c2)nc2ccccc2c1=O (centres undefined) | 4.1µM* | -19% | 5.8µM* | -2% | 51
COc1cc2oc(-c3ccccc3)cc(=O)c2cc1O | 0% | / | 3% | / | /
CSc1nsc(SCC(=O)Nc2ccccc2C(=O)O)n1 | -28% | -2% | ? | -1% | -4
Cc1ccc(NC(=O)CN2C(=O)COc3ccc(S(=O)(=O)N4CCCC4)cc32)cc1C | ? | -6% | -1% | -7% | -52*
O=C(N/N=C/c1ccc(OC2CSC2)cc1)c1ccc(CN2CCOCC2)cc1 | ? | ? | -11% | ? | 0
Cn1c2ccccc2c(=O)c2ccc(C#CC3(N)CCCCC3)cc21 | 13µM* | ? | -96% | -18% | -86*
CCCCCc1c(-c2ccc(OC)cc2)ncn1CCc1ccccc1OC | 15µM* | 21µM* | 13µM* | 16µM* | -94*
CC(=O)NCCC(=O)N1CCc2c([nH]c3ccccc23)C1c1cccc(C)c1 (centres undefined) | -25% | -4% | -30% | -28% | 10
O=C(O)c1ccccc1C(=O)Nc1cc(-c2ccccc2)[nH]n1 | -13% | 4% | 12% | 17% | 0
CCOC(=O)c1cnc(/N=C/N(C)C)s1 | -8% | 6% | 1% | 6% | -11
O=S(=O)(Nc1cc(Sc2cccc3cccnc23)c(O)c2ccccc12)c1ccc(F)cc1 | 0.92µM* | 23µM* | 0.58µM* | 21µM* | -98*
O=C(CCCCn1c(=O)c2ccccc2n(Cc2ccc(Cl)cc2)c1=O)NCc1ccccc1Cl | 16µM* | / | 15µM* | / | /
CCOc1cc(C)c(C(C)C)cc1S(=O)(=O)N1CC(C)OC(C)C1 (centres undefined) | ? | -1% | ? | -10% | 15
COc1cccc(Nc2nnc(-c3cc4ccc(O)cc4oc3=O)s2)c1 | 23µM* | / | ? | / | /
Cc1ccc(NC(=O)COC(=O)CCc2c[nH]c3ccccc23)c(C)c1 | ? | -1% | ? | 2% | 5
CCOC(=O)c1[nH]c2cc3c(cc2c1NC(=O)CN1CC(C)CC(C)C1)OCO3 (centres undefined) | 26µM* | ? | ? | -18% | -17
O=c1[nH]cnc2c1ncn2C1CCC(CO)O1 (centres undefined) | ? | 22% | 13µM* | -1% | 1
CCOC(=O)c1cccc(NC(=O)CSc2cc(=O)n(C)c3ccccc23)c1 | ? | / | 21µM* | / | /
O=C(N=C1SC2CS(=O)(=O)CC2N1c1ccc(Cl)c(Cl)c1)C1CCCO1 (centres undefined) | 18% | -1% | 2% | 1% | 14
COc1cc2c(cc1NC(=O)COc1ccc(Br)cc1C)oc1ccccc12 | -4% | / | -5% | / | /
CN(C)S(=O)(=O)c1ccc(NC(=O)C2CCCN(C(=O)c3ccc(Cl)cc3)C2)cc1 (centres undefined) | ? | -3% | ? | -2% | 72
CCCn1c(SCC(=O)Nc2cccc(C)n2)nc2c1c(=O)n(C)c(=O)n2C | ? | -1% | 18µM* | 13% | 22
COc1ccc(-c2oc3cc(O)c(OC)c(O)c3c(=O)c2OC)cc1O | 0.92µM* | 0.41µM* | 0.92µM* | 0.58µM* | 50
CC1(C)C2CCC(C2)C1(C)NC(=O)CN1CCCC1 (centres undefined) | -5% | 1% | 8% | 1% | 3
Cn1c2ccccc2c(=O)c2cc(C#Cc3ccccn3)ccc21 | ? | 15% | -18% | 10% | 12
SMILES | DT40 TDP1 no CPT | HT1080NT lethal | TDP1 cell CPT | HT1080 IDH1KD tx | IL1B secr inh
COc1ccc(CC(=O)OCC(=O)Nc2ccc3c(c2)OCO3)cc1 | -17% | 0% | 15% | 1% | 16
C=CCC[C@H](Cc1ccc(F)cc1)C(=O)OC[C@H](C)NC(=O)[C@H](CC=C)CC(=O)NCCO | ? | 11% | ? | 10% | -11
CSc1ccccc1C(=O)Nc1nc2ccccc2c(=O)[nH]1 | -21% | -25% | -30% | -2% | -2
COc1cccc(CN(C)CC(=O)Nc2c(C)cccc2C(C)C)c1 | ? | -6% | ? | -24% | -29
CC1=C(C(=O)OC2CCCCCC2)C(c2ccc(Cl)cc2Cl)CC(=O)N1 (centres undefined) | 16µM* | / | 15µM* | / | /
C[N+](C)(C)c1ccc(/C=N/Nc2nc(Cl)c(C#N)c(Cl)c2Cl)cc1 | 23µM* | 1% | ? | -2% | 7
CSCC[C@H](N)C(=O)N1CCC(C(=O)N[C@H](C)C(=O)Nc2ccc(C(C)C)cc2)CC1 | -14% | -6% | -27% | -5% | -15
O=C(NC1CC1)[C@@H]1C[C@H](Sc2nc3ccccc3[nH]2)CN1CC1CCCCC1 | ? | / | -9% | / | /
Cc1ccc(S(=O)(=O)N(C)c2ccc3sc(C)nc3c2)cc1 | 23µM* | ? | ? | ? | 27
CC(C)Cn1c(=O)c2ccccc2n2c(CCC(=O)NCc3ccc(Cl)cc3)nnc12 | -22% | / | ? | / | /
CCc1cccc(C)c1NC(=O)CN1C(=O)C2(SCC(=O)N2c2cc(C)cc(C)c2)c2ccccc21 (centres undefined) | 16µM* | / | 18µM* | / | /
CC(=O)c1c(C)[nH]c(C(=O)OCC(=O)Nc2ccc(Cl)cc2[N+](=O)[O-])c1C | 1.8µM* | 18µM* | 3.7µM* | -27% | 28
O=C(Nc1ccc(F)cc1)c1nc[nH]c1C(=O)Nc1ccc([N+](=O)[O-])cc1 | 15µM* | 2% | ? | -12% | -1
COc1ccc(C(=O)CC(=O)C(=O)Nc2ccc(C)c(C)c2)cc1 | 21µM* | -2% | 21µM* | -1% | 3
CCN(CC)C(=O)C1=C(C)N(CCC2=CCCCC2)C(=O)C(CC(=O)NC2CCCC2)C1 (centres undefined) | -27% | 2% | 1% | 16% | 10
CC1=CC(=C2C(=O)c3ccccc3C2=O)C=C(C)N1C | ? | 0% | 14% | -4% | -25
Cn1nc(C(=O)NCCCN2CCCCC2)c2c1-c1ccccc1SC2 | ? | -2% | ? | 4% | -9
O=C(Nc1nc(-c2ccc(Cl)s2)cs1)c1ccccc1 | ? | -4% | ? | -19% | -5
CC1(C)CC(=O)c2cc(-c3nc(-c4ccccc4)cs3)c(=O)[nH]c2C1 | 13µM* | / | 9.2µM* | / | /
COc1ccccc1CN(C)C(=O)C(c1ccccc1)c1ccccc1 | 13µM* | ? | 16µM* | 16µM* | -82*
Oc1ccccc1-c1nc(/C=C/c2ccccc2)nn1-c1ccccc1 | ? | 1% | -27% | 3% | ?
